HIF-2a inh – HIF-2a reporter inhibitors, primary screen, luminescence, 786-0 RCC cells | 786-0 RCC cells HIF-2a reporter, luciferase luminescence, overnight | inhibition, % at 18.8 µM | 360,000 compounds, 0.72% hits | AID 624352, 2012;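 active = inhibition of the luminescence signal of 40% or more relative to plate controls, in a single-dose primary screen at 18.75 µM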
TRPM1 prom inh – inhibitors of MITF-dependent TRPM1 promoter reporter, primary screen, cell-based, SK-MEL-5, single point, luciferase; SK-MEL-5 TRPM1 promoter luciferase, 24 h; 330,000 compounds, 0.83% hits; inhibition, % at 12.5 µM;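 active = mean inhibition across replicates of 60% or more, whatever share of single replicates reaches that level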
KKLEB tox – cytotoxicity in KKLEB CF airway cells, primary screen, cytotoxicity control for CF NF-kB inhibitor project, cell-based, uHTS, fluorescence assay plates; KKLEB CF airway cells viability, ATPlite luminescence, overnight; stronger effect = lower value; cells stimulated with P. aeruginosa culture filtrate; activity change (cytotoxicity), % at 5 µM; 360,000 compounds, 0.36% hits;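 active = corrected activity change at or below -50% at 5 µM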
ABHD5-PLIN5 inh – ABHD5-PLIN5 interaction inhibitors, primary screen, cell lysate, split luciferase complementation, luminescence | Split G. princeps luciferase complementation, 4 h | Perilipin-5 (Homo sapiens) + 1-acylglycerol-3-phosphate O-acyltransferase ABHD5 (Homo … | inhibition, % at 4 µM | 360,000 compounds, 0.78% hits;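 active = inhibition above the mean inhibition across every tested compound plus 3 SD, cut at about 22% in these data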;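 note: 0% = DMSO only wells and the 100% control is not disclosed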
Target sequence (Q00G26 whole entry, looked up): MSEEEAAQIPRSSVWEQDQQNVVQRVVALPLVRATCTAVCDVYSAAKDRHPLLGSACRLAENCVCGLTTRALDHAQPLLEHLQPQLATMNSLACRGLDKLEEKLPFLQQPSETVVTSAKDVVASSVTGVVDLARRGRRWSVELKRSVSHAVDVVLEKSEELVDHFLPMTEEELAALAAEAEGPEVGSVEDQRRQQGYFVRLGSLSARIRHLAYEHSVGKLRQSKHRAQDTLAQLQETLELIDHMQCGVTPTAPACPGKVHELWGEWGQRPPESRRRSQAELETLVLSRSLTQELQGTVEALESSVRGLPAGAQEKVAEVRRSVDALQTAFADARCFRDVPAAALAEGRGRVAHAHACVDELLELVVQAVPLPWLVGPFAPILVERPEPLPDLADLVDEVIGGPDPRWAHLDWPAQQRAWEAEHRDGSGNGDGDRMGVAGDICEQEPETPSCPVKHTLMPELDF
Target sequence (Q8WTS1 whole entry, looked up): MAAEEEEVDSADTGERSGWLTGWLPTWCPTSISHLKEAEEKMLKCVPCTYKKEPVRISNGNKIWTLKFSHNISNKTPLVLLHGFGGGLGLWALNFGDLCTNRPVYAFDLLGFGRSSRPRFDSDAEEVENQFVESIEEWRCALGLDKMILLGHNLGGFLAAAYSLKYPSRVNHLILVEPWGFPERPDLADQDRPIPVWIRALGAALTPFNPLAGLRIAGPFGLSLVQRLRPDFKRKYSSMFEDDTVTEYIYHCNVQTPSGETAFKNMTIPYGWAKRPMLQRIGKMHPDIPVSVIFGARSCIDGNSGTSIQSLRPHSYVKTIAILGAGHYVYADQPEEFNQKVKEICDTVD
CF NFkB block – inhibitors of PAF-induced NF-kB signaling, primary screen, cell-based, GFP fluorescence, uHTS | inhibition, % at 5 µM | 360,000 compounds, 0.86% hits | KKLEB NF-kB-GFP reporter, GFP fluorescence overnight | AID 588850, 2011;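 active = at least 50% inhibition at 5 µM, scaled per plate between neutral and stimulator controls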;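 note: PAF is a Pseudomonas aeruginosa culture filtrate used as stimulus; plate controls were PAF-stimulated DMSO wells for no effect and unstimulated DMSO wells for full effect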
Peg3 prom inh – Peg3 promoter-driven luciferase inhibitors, primary screen, cell-based, HeLa, luciferase luminescence | 360,000 compounds, 1.7% hits | HeLa PEG-Prom luciferase reporter, overnight | inhibition, % at 20 µM | AID 588405, 2011;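 active = inhibition of at least 50% at 20 µM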
CF NFkB conf – inhibitors of PAF-induced NF-kB signaling, retest, confirmation, cell-based, GFP fluorescence, single concentration | AID 602472, 2012 | 1,300 compounds, 64% hits | shares compounds with CF NFkB block | inhibition, % at 5 µM | KKLEB CF airway cells, overnight; in the data active = inhibition above about 40%;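 note: stimulus PAF is a Pseudomonas aeruginosa filtrate and not platelet activating factor; plate controls were DMSO wells with stimulus for no effect and unstimulated DMSO wells for full effect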
* = called active by the depositor; . = not tested or not shown. This is a sample that favours compounds with a hit; in the whole collection about 3.1% have one here.

SMILES	HIF-2a inh	TRPM1 prom inh	KKLEB tox	ABHD5-PLIN5 inh	CF NFkB block	Peg3 prom inh	CF NFkB conf
NC(=O)c1sc2nccc(Nc3ccccc3)c2c1N	-15.3	-19.3	4.4	-6.5	73.0*	-40.6	72.9*
COc1ccc(-c2cn[nH]c2C)cc1	7.5	-4.5	-17.8	-4.0	53.2*	-1.8	10.7
O=[N+]([O-])c1ccc(O)c(C2CCCCC2)c1	10.5	2.7	-19.0	-4.9	63.7*	38.5	93.3*
Cn1nc(C(=O)N2CCN(c3ccc(F)cc3)CC2)c2c1-c1ccccc1S(=O)(=O)C2	2.2	1.3	1.5	0.1	7.9	7.4	.
Cc1oc2c(C)c3oc(=O)c(CCC(=O)N[C@@H](CC(C)C)C(=O)O)c(C)c3cc2c1C	11.5	-1.3	6.4	0.5	6.7	6.2	.
Nc1ncnc(Sc2ccccc2)c1[N+](=O)[O-]	6.1	-6.1	-1.6	5.2	51.6*	20.8	21.6
CCOC(=O)C1(CCCc2ccccc2)CCN(C(=O)c2cnn(CC)c2)CC1	-1.9	2.7	5.5	0.3	4.7	6.2	.
Cc1cccc(-c2nnc(SCC(=O)NC3CC3)n2C)c1	-1.4	13.2	5.8	-0.5	-13.7	11.6	.
CCNC(=O)CC1C(=O)N(C)C(=S)N1NC(=O)c1ccc(Cl)cc1 (stereo not given)	9.4	-2.0	-3.7	2.0	4.3	2.6	.
CCN1CCN(Cc2ccc(NC(=O)c3ccc(C)c(NC(=O)c4ccno4)c3)cc2C(F)(F)F)CC1	12.1	-6.4	-3.9	-2.2	56.1*	17.5	69.3*
O=C(c1ccc(O)c(Br)c1)c1cc(Br)ccc1O	-1.6	9.4	8.3	-5.2	65.9*	35.6	60.9*
O=C1CCC(N2C(=O)c3ccccc3C2=O)C(=O)N1 (stereo not given)	-6.4	-3.5	18.2	0.6	75.7*	3.8	12.0
Cc1ccc(NC(=O)N2CCCC2C(=O)NCC2CCCCC2)cc1 (stereo not given)	6.1	-6.3	3.4	-1.5	-11.6	8.2	.
CC(=O)N1CCc2c(sc(NC(=O)C3CC3)c2-c2nc3ccccc3s2)C1	-12.8	4.5	-2.8	-5.7	-49.7	-0.5	.
O=C(CC1C[C@H](C(=O)N2CCCCC2)[C@@]2(CCc3ccccc3)c3[nH]c4ccccc4c3CCN2C1=O)NCCCn1ccnc1 (stereo not given in full)	8.1	5.1	2.4	3.2	9.2	10.5	.
Nc1ccn([C@@H]2O[C@H](CNCc3ccc(N4CCNCC4)cc3)[C@@H](O)[C@H]2O)c(=O)n1	9.4	.	5.5	1.6	-4.2	11.3	.
CCCn1c(SCC(=O)c2c[nH]c3ccccc23)nnc1-c1ccncc1	15.1	13.7	-6.7	4.6	-3.9	11.5	.
CCC(O)(c1ccc(OC)cc1)C(CN1CCOCC1)c1ccccc1 (stereo not given)	12.8	3.1	-0.9	4.1	-3.9	14.1	.
COc1ccccc1-c1cc(NC=O)c2ncc(-c3ccc(F)cc3)n2c1	-16.0	.	-24.4	-9.7	67.4*	13.7	54.3*
COc1ccc(-c2cc(C(F)(F)F)nc(S(=O)(=O)CCC(=O)N3CCOCC3)n2)cc1	-6.9	19.2	-35.9	7.5	78.8*	102.5*	46.8*
Cc1cc(=O)n2[nH]c(SCc3c(F)cccc3Cl)nc2n1	5.1	-1.6	16.0	-7.6	7.3	2.4	.
NC(=S)N1OC[C@@H]2COc3ccc4ccccc4c3[C@@H]21	11.5	12.0	-36.3	-2.7	72.2*	-64.2	54.9*
O=C(COC(=O)c1cnccn1)NCc1ccc2c(c1)OCO2	11.6	5.7	14.8	-1.1	11.1	4.3	.
O=[N+]([O-])c1ccc(NC(=S)NCCc2ccc(F)cc2)cc1	-84.1	6.0	-48.0	-5.6	50.5*	25.7	66.5*
NC(N)=N/N=C/c1ccccc1	-8.0	-6.8	-2.7	-1.6	10.6	-1.1	.
SMILES	HIF-2a inh	TRPM1 prom inh	KKLEB tox	ABHD5-PLIN5 inh	CF NFkB block	Peg3 prom inh	CF NFkB conf
CCCCCCc1cc2cc(S(=O)(=O)c3ccc(F)cc3)c(=O)oc2cc1O	5.0	-9.9	-36.2	-2.4	51.2*	42.7	77.7*
Clc1ccc(C[n+]2csc3ccccc32)cc1	-22.2	-4.5	12.8	-3.5	-11.4	-28.0	.
COc1cccc(-c2cc(NC=O)c3ncc(-c4ccc(C(C)=O)cc4)n3c2)c1	-60.5	.	-44.2	-0.3	59.0*	28.7	62.7*
O=C1NC(=S)N/C1=C\c1cccnc1	18.2	-10.3	-2.5	5.6	54.1*	15.4	64.2*
COc1ccc(N2CCN(C(C)C(=O)N(C)Cc3ccccc3)CC2)cc1 (stereo not given)	16.2	2.2	-3.9	-6.3	-4.5	-1.4	.
O=C(/C=C/c1ccccc1)NNC(=O)c1cccc(Cl)c1	-3.9	-5.7	-2.8	-1.3	-18.4	-14.0	.
NC(=O)c1ccc(N=Cc2ccc([N+](=O)[O-])s2)cc1	10.4	50.9	-13.4	-11.8	22.1	46.9	.
CCC1CCc2c(sc(NC(=O)c3cnccn3)c2C(N)=O)C1 (stereo not given)	-10.6	-25.7	-38.2	-1.8	65.2*	-87.3	10.9
COc1ccc(-c2ccccc2[C@H]2[C@@H]3C=CC[C@@H](C)[C@@H]3C(=O)N2Cc2ccccc2)cc1	6.2	20.5	-26.2	1.1	60.4*	33.3	50.2*
CC(C)N(CCO)C(=O)CCc1nnc(Cc2cccc(C(F)(F)F)c2)o1	-28.9	-3.6	-5.2	7.1	5.4	-13.3	.
Cc1cc(OCc2nnc(SC(C)C(=O)O)n2Cc2ccccc2)ccc1Cl (stereo not given)	3.1	1.0	-10.8	-8.0	25.3	-6.3	.
COc1ccc(CC(=O)Nc2ccc(S(=O)(=O)Nc3onc(C)c3C)cc2)cc1OC	10.9	4.2	-4.6	0.5	-7.5	8.1	.
Cc1ccc(C(=O)c2cncc(Br)c2)cc1	-66.4	-45.0	-7.5	-0.3	50.3*	-77.7	61.5*
O=C(NCc1ccccc1Cl)C1CCC(CNc2nc(=S)[nH]c3ccccc23)CC1 (stereo not given)	37.6	22.2	-18.6	-6.5	13.0	40.1	.
O=C(CCCn1cnc([N+](=O)[O-])n1)Nc1cccc(Cl)c1Cl	14.1	-5.2	-9.9	-2.3	22.4	14.6	.

Source: PubChem BioAssay (several laboratories)
